This is a sample that favours compounds with a hit; in the whole collection about 3.4% have one here.
PGC1a acetyl inh = PGC1a acetylation modulation, inhibitor mode. U2OS PGC1a acetylation, AlphaScreen anti-acetyl-lysine; with virally co-expressed GCN5 acetyltransferase. inhibition, % at 15.6 µM. hit rate 0.17% among 350,000;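 active = every replicate shows inhibition of at least 40%; inconclusive = mean inhibition at least 40% but some replicate below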;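 also: 0% = neutral control wells and 100% = positive control wells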
EWS-Fli block = inhibitors of EWS/Fli oncoprotein transcriptional activity; A673 NR0B1-luciferase reporter, viability-normalised; inhibition, % at 12.6 µM; hit rate 0.67% among 350,000; AID 651661;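 active = mean inhibition of at least 50% after viability correction, with every replicate also passing that limit; inconclusive = mean reaches 50% but only one of two replicates passes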;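 also: firefly luciferase signal divided by Alamar Blue viability fluorescence both relative to DMSO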
rRNA inh HTS = inhibits bacterial ribosomal RNA function over humanized ribosomes; E. coli WT GFP vs humanized-ribosome RFP mutants, fluorescence, 24 h; stronger effect = lower value; DMSO median 0, no signal -100; GFP signal change (wild-type ribosome), % (test concentration not listed); hit rate 1.6% among 350,000;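 active = significant combined selectivity score with lowered wild-type GFP, culture density cut under 30%, mutant RFP and density less affected; inactive = any of these conditions unmet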
PAX8 inh HTS = PAX8 transcriptional activity inhibition. hit rate 1.2% among 360,000. inhibition, % at 12.6 µM. RMG-I TPO-luciferase reporter, SteadyGlo, 24 h;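 active = mean replicate inhibition at least 60% with every replicate also reaching 60%; inconclusive = only one of the two criteria is met; inactive = mean below 60% and not all replicates reaching 60%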;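 also: luciferase light reporting Pax8 driven TPO promoter activity; plate controls were median of neutral control wells for no effect and mitoxantrone controls for full effect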
SIRT5 inh = inhibitors of human sirtuin-5 desuccinylase. Q9NXA8. Purified SirT5, succinyl-peptide AMC, trypsin-coupled fluorescence. inhibition, % at 15 µM. hit rate 1.1% among 330,000; in the data active = inhibition above about 15%; inconclusive = no clear call, values can overlap the other calls
Target sequence (Q9NXA8 whole entry, looked up): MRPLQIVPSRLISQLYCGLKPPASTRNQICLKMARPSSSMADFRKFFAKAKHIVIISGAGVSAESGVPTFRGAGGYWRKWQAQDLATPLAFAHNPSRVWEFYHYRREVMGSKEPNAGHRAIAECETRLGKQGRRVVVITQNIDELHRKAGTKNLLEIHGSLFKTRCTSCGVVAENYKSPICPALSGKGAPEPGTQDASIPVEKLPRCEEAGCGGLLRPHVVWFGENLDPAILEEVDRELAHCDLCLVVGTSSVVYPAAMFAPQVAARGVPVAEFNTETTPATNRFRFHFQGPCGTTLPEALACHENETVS
LGR2 antag = inhibitors of bursicon-induced Drosophila LGR2 receptor cAMP signaling. HEK293 LGR2, CRE-luciferase, bursicon-stimulated, 4 h. inhibition, % at 9.99 µM. hit rate 0.35% among 380,000. AID 720647;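 active = drop in luminescence signal, shown as inhibition above about 50% in the replicate tests, limit read from the data, passing the limit was not always enough; inconclusive = probably only some replicates passing the limit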;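 also: agonist challenge used bursicon conditioned medium at about half maximal strength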
An asterisk follows results filed as active; ? = inconclusive; . = no result given; ! = a repeat was not active.

SMILES	PGC1a acetyl inh	EWS-Fli block	rRNA inh HTS	PAX8 inh HTS	SIRT5 inh	LGR2 antag
O=C(NCCO)c1cc2c([nH]c3ccccc32)c(-c2ccc(F)cc2)n1	4	6	-25	51	-2	-19
Cc1cc(NC2CCCC2)n2nc(C)c(-c3ccccc3)c2n1	-20	-58	-2	-48	-5	-40
COc1cc(NC(=O)Cn2nc(C(F)(F)F)c(Br)c2C)cc([N+](=O)[O-])c1	.	-2	-15*	19	-3	6
Nc1nc(Nc2ccccc2)nc2ccccc12	-52	.	.	-68	.	.
CCCNC(=O)N1CC(=O)N2[C@H](CO)[C@H](c3ccc(C#Cc4ccccc4)cc3)[C@@H]2C1	.	.	5	.	.	.
CO[C@H]1CN(C)C(=O)c2cc(NS(=O)(=O)c3ccc(C)cc3)ccc2OC[C@@H](C)N(C)C[C@@H]1C	-4	-12	3	.	1	10
Cc1ccc(S(=O)(=O)N(C)C[C@H]2OCCCC[C@@H](C)Oc3ccc(NS(=O)(=O)c4ccc(Cl)cc4)cc3C(=O)N([C@H](C)CO)C[C@H]2C)cc1	-9	6	1	42	29*	18
O=C(Nc1ccc(Cl)cc1Cl)c1cc2ccccc2o1	7	-24	18	-82	-1	-16
Cc1csc2c(N3CCN(C(=S)Nc4ccc(C(F)(F)F)cc4)CC3)ncnc12	-5	9	-32*	14	1	18
COc1ccc(S(=O)(=O)N(C)C[C@H]2OCCCC[C@@H](C)Oc3ccc(NS(=O)(=O)c4ccc(F)cc4)cc3C(=O)N([C@@H](C)CO)C[C@H]2C)cc1	0	-2	0	56	18*	10
CCc1cnc(N2[C@H](C#N)[C@@H](c3ccccc3C3=CCCC3)[C@@H]2CO)s1	.	.	-31	.	.	.
O=C(CCS(=O)(=O)c1ccccc1)Nc1nnc(C(F)(F)F)s1	.	-70	4	59	-3	-4
CN1C/C(=C/c2ccncc2)C(=O)/C(=C/c2ccncc2)C1	-5	56*	8	-18	-5	1
COc1cc(C2C3=C(COC3=O)Oc3cc4c(cc32)OCO4)cc(OC)c1OC (stereo not given)	-5	36	13	69*	-2	-27
COc1ccc(Nc2ccnc3ccccc23)cc1	51*	.	.	.	.	.
O=C(C[C@H]1CC[C@@H]2[C@H](COC[C@@H](O)CN2Cc2ccc(F)cc2)O1)NCc1ccccc1Cl	1	10	-3	92*	-4	3
C[C@@H]1CN([C@@H](C)CO)C(=O)c2cc(-c3cccnc3)cnc2O[C@@H]1CN(C)C(=O)C1CCC1	3	2	6	.	0	-3
CCOc1ccc2nc(NC(=O)C3(C)CC3(Br)Br)sc2c1 (stereo not given)	-14	-107	-42*	-140	2	-119
CC=Cc1ccc2n(c1=O)C[C@H]1[C@H](CO)[C@@H](C(=O)NCCN3CCCC3)N(C(=O)NC(C)C)[C@@H]21 (mixture of isomers)	.	-3	2	.	-9	5
COc1ccc(OC)c(/C=C/C(=O)c2ccc3c(c2)OCCO3)c1	30	-83	-25*	8	-2	-20
CC(C)c1cn(CC[C@@H]2CC[C@H](NC(=O)c3cccc(F)c3)[C@@H](CO)O2)nn1	-10	-1	0	-14	1	7
CC(C)[C@@H]1CC[C@@H](C)C[C@H]1OC(=O)C[n+]1cc(-c2ccc(Cl)cc2)n2c1CCCCC2	-15	31	.	113*	-1	.
O=C(C[C@H]1C[C@H](C(=O)N2CCCCC2)[C@@]2(CCc3ccccc3)c3[nH]c4ccc(Cl)cc4c3CCN2C1=O)NCc1ccco1	-2	22	2	73*	-4	-12
O=C(C[C@H]1C[C@@H]2c3cc(NC(=O)NC4CCCCC4)ccc3O[C@@H]2[C@@H](CO)O1)NCCc1ccccc1	-9	1	3	11	-3	-5
COC(=O)c1ccc2nc(Nc3nc4ccc(F)cc4s3)sc2c1	-3	77*	-1	80*	-4	.
SMILES	PGC1a acetyl inh	EWS-Fli block	rRNA inh HTS	PAX8 inh HTS	SIRT5 inh	LGR2 antag
CCc1cc(C(=O)c2ccc(OC)cc2)c(NC(=O)COCC(=O)O)s1	3	13	-12	7	-1	-17
COc1ccc(CN(C)C[C@H]2OCCCC[C@@H](C)Oc3ccc(NS(=O)(=O)c4ccc(OC)cc4)cc3C(=O)N([C@H](C)CO)C[C@@H]2C)cc1	4	5	2	-7	.	-3
N=C(N)c1ccc(OCCCCCOc2ccc(C(=N)N)cc2)cc1	10	6	-10	83*	-5	1
Cc1cccc(N/C=C/c2onc(C)c2[N+](=O)[O-])c1	-17	.	.	.	.	.
CC(C)CC#Cc1ccc2c(c1)O[C@H](CN(C)C(=O)NC1CCCC1)[C@H](C)CN([C@H](C)CO)S2(=O)=O	1	16	-6	.	13*	9
COCCN(Cc1cc2cc(C)cc(C)c2nc1Cl)C(=O)Nc1ccccc1	11	43	-6	.	0	-6
CN(C)C(=O)C[C@H]1C=C[C@H](NC(=O)C2CCC2)[C@H](CO)O1	7	3	5	0	-3	1
Cc1noc(C)c1S(=O)(=O)Nc1ccc2c(c1)C(=O)N([C@@H](C)CO)C[C@H](C)[C@@H](CN(C)Cc1ccc(C(F)(F)F)cc1)OCCCC[C@H](C)O2	4	-1	1	71*!	24*!	3
COc1ccc(S(=O)(=O)Nc2cccc3c2O[C@@H](CN(C)S(=O)(=O)c2c(C)noc2C)[C@H](C)CN([C@H](C)CO)C3=O)cc1	-8	-1	-2	.	102*	0
CCn1c(=O)cc(OCC(=O)NCCc2ccc(OC)c(OC)c2)c2ccccc21	.	9	-5	5	20*	-3
c1ccc(-n2ncc3c(N4CCCCC4)ncnc32)cc1	0	75*	-25	21	.	61*
COC(=O)C1CN(C(=O)COc2ccc(C)c(C)c2)c2ccccc2O1 (stereo not given)	.	4	-6	1	0	-2
CN(C)C(=O)c1ccc(-c2ccc(C3[C@@H]4CN(Cc5nccs5)C[C@H]3N4)cc2)cc1 (stereo not given in full)	-2	53*!	-1	-8	0	-9
COc1ccc(/C(N)=N/OC(=O)c2ccco2)cc1	19	31	-14	-4	4	69*
C[C@@H]1CN([C@@H](C)CO)C(=O)Cc2cc(NC(=O)CCCN(C)C)ccc2O[C@H]1CN(C)C(=O)Nc1ccccc1	-5	?	7	-12	5	8
C[C@H]1CN([C@@H](C)CO)C(=O)c2cccc(NS(=O)(=O)c3ccc(Cl)cc3)c2O[C@@H]1CN(C)Cc1ccccc1	4	4	-1	0	-2	-3
CCC/C(O)=C1\C(=O)CCCC1=NCCc1c(C)[nH]c2ccccc12	-3	1	-7	6	25*	-3
COC(=O)c1cc(C(=O)N2CCN(c3ccccc3OC)CC2)cc([N+](=O)[O-])c1	.	55*	3	47	-1	25
Nc1nn(S(=O)(=O)c2ccccc2)cc1-c1ccc([N+](=O)[O-])cc1	-11	83*	17	-23	0	2
O=C(CC1C(=O)NCCN1CCCc1ccccc1)NCCc1ccccc1Cl (stereo not given)	1	.	-30	-4	15*	-8
CCC(C)NC(=O)N1c2ccccc2Sc2ccccc21 (stereo not given)	.	-2	-31*	3	-2	0
